Experimental findings from PubChem BioAssay (Tox21) are described below.

Assay [1] addresses Acetylcholinesterase (Homo sapiens) (UniProt P22303). As to the kind of experiment: Acetylcholinesterase (AChE) small molecule antagonists: colormetric cell-based qHTS assay (AID 1347395). Note: nearly all actives have a fitted effect of over 30% in size. In outline:
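Homogeneous whole-cell format. SH-SY5Y cells seeded overnight, dosed with compound (30 min, 37 C, 5% CO2), then given DTNB/acetylthiocholine cocktail for 90 min at 37 C; colorimetric signal.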

Assay [2] shares this target. As to the kind of experiment: Acetylcholinesterase (AChE) small molecule antagonists: enzyme-based qHTS assay (AID 1347397). Note: nearly all actives have a fitted effect of over 55% in size. To be noted: Potency: AChE enzyme activity inhibition; outcome: AChE enzyme activity inhibition. In outline: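 Enzyme inhibition was scored from DTNB-detected thiocholine formed by recombinant human AChE acting on acetylthiocholine. The 30 min compound preincubation and 10 min substrate reaction were both run at room temperature, with DMSO as vehicle control.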
On the technique in general: qHTS replaces the single test concentration by a dilution series.

Assay [3] has the same target. As to the kind of experiment: Acetylcholinesterase (AChE) small molecule antagonists: fluorescence cell-based qHTS assay (AID 1347398). Note: nearly all actives have a fitted effect of over 50% in size. Note: potency is the fitted concentration of half-maximal effect. The note with it: Potency: AChE activity; outcome: AChE activity. In outline: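 Endogenous acetylcholinesterase of SH-SY5Y neuroblastoma cells is measured in situ. After overnight attachment and 30 min compound exposure, cells receive acetylthiocholine and Thiolite Green; fluorescence is read after 40 min at room temperature.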

For assay [4] the target is unchanged. As to the kind of experiment: Acetylcholinesterase (AChE) small molecule antagonists: enzyme-based qHTS assay with human liver microsomes (AID 1347399). Note: nearly all actives have a fitted effect of over 60% in size. The note with it: Potency: qHTS inhibition; outcome: qHTS inhibition. In outline: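 Recombinant human AChE (50 mU/mL in the enzyme mix) and human liver microsomes (0.25 mg/mL final) were preincubated with compound and NADPH (0.25 mg/mL final) for 30 min at 37 C. Acetylthiocholine/DTNB was then added; thiocholine was read colorimetrically after 10 min at room temperature.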

Inconclusive results are not listed. More than one record can exist for a structure, and the calls need not agree. Calls of active or inactive are those of the source. Calls come from the whole dose curve.
% is set by controls: 0 for no effect and ±100 for the full control effect.

Sequence of Acetylcholinesterase (Homo sapiens) (P22303 whole entry, looked up): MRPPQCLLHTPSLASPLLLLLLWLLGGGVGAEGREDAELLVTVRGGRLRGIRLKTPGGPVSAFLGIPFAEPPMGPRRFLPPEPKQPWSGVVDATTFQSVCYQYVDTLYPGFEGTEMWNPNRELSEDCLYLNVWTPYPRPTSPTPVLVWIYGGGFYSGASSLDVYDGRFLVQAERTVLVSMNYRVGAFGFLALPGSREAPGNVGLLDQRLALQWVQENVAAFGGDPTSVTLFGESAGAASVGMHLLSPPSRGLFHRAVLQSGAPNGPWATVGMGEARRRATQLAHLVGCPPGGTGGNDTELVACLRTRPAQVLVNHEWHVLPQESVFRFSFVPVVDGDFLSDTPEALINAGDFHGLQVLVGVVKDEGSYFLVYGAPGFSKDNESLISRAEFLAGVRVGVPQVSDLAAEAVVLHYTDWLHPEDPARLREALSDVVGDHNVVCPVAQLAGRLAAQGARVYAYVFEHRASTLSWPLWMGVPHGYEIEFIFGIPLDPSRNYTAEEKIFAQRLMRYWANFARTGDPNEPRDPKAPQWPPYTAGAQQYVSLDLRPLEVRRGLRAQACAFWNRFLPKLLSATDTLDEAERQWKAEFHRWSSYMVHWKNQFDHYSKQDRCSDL

For the compound `SC1CCCC1`, the Potency result in assay [1], in assay [2], in assay [3] and in assay [4] was “inactive” each time.
With `O=[N+]([O-])c1ccc(O)cc1`, the Potency entry in assay [1], in assay [2], in assay [3] and in assay [4] was “inactive” in each case.
As for `CCCCCCCCCCO`, the Potency entry in assay [1], in assay [2], in assay [3] and in assay [4] was “inactive” in each case.
On to `C[C@]12C=CC(=O)C=C1CC[C@@H]1[C@@H]2[C@@H](O)C[C@@]2(C)[C@H]1CC[C@]2(O)C(=O)CO`, for which the Potency result in assay [1], in assay [2], in assay [3] and in assay [4] was “inactive” throughout.
For `CC(=O)OC(C)(C)C`, the Potency result in assay [1], in assay [2], in assay [3] and in assay [4] was “inactive” each time.
On to `O=C1OC(O)C(C(Cl)Cl)=C1Cl` (centres undefined), for which the Potency result in assay [1], in assay [2], in assay [3] and in assay [4] was “inactive” in each case.
Consider `CCCCCCOC(=O)CCCCCCCC(=O)OCCCCCC`, for which the Potency result in assay [1], in assay [2], in assay [3] and in assay [4] was “inactive” each time.
With `O=C1CCCCCCCCCCCCCC1`, the Potency result in assay [1], in assay [2], in assay [3] and in assay [4] was “inactive” throughout.
`CC(=O)c1ccccc1[N+](=O)[O-]`: the Potency entry in assay [1], in assay [2], in assay [3] and in assay [4] was “inactive” in each case.
In the case of `Cc1cc(=O)[nH]c(=S)[nH]1`, the Potency result in assay [1], in assay [2], in assay [3] and in assay [4] was “inactive” throughout.
Consider `O=C(Cl)c1ccc([N+](=O)[O-])cc1`, for which the Potency entry in assay [1], in assay [2], in assay [3] and in assay [4] was “inactive” in each case.
As for `COc1cccc2sc(N)nc12`, the Potency entry in assay [1], in assay [2], in assay [3] and in assay [4] was “inactive” each time.
In the case of `O=C1c2ccccc2C(=O)c2cc(S(=O)(=O)O)ccc21`, the Potency result in assay [1], in assay [2], in assay [3] and in assay [4] was “inactive” in each case.
Consider `CCCc1ncc(C(=O)O)s1`, for which the Potency result in assay [1], in assay [2], in assay [3] and in assay [4] was “inactive” each time.
Take `CC1=CC[C@H](C(C)C)C=C1`: the Potency entry in assay [1], in assay [2], in assay [3] and in assay [4] was “inactive” throughout.
Regarding `CC(C)=CCCC(C)CCOC=O` (centres undefined), the Potency entry in assay [1], in assay [2], in assay [3] and in assay [4] was “inactive” in each case.
In the case of `C[N+](C)(C)CC[N+]1(C)Cc2c(Cl)c(Cl)c(Cl)c(Cl)c2C1`, the Potency result in assay [1], in assay [2], in assay [3] and in assay [4] was “inactive” in each case.
With `CC(COC(C)(C)C)OCCCO` (centres undefined), the Potency entry in assay [1], in assay [2], in assay [3] and in assay [4] was “inactive” throughout.
Take `C[C@]12CCC(=O)C=C1CC[C@@H]1[C@@H]2C(=O)C[C@@]2(C)[C@H]1CC[C@]2(O)C(=O)CO`: the Potency result in assay [1], in assay [2], in assay [3] and in assay [4] was “inactive” throughout.
Take `CCOC(=O)[C@H](C)O`: the Potency entry in assay [1], in assay [2], in assay [3] and in assay [4] was “inactive” throughout.
Turning to `Cc1cc2nc(N)sc2cc1C`, the Potency result in assay [1], in assay [2], in assay [3] and in assay [4] was “inactive” each time.
As to `Nc1nnc(-c2cccc(Cl)c2Cl)c(N)n1`, the Potency entry in assay [1], in assay [2], in assay [3] and in assay [4] was “inactive” in each case.
As for `CN1CC(=O)NC1=N`, the Potency entry in assay [1], in assay [2], in assay [3] and in assay [4] was “inactive” in each case.
In the case of `CCCC(C)C`, the Potency result in assay [1], in assay [2], in assay [3] and in assay [4] was “inactive” each time.
Consider `C[C@]12CCC(=O)C=C1CC[C@H]1[C@@H]3CC[C@](O)(C(=O)CO)[C@@]3(C)C[C@H](O)[C@@]12F`, for which the Potency result in assay [1], in assay [2], in assay [3] and in assay [4] was “inactive” each time.
`COc1cc2c(c(OC)c1OC)-c1ccc(OC)c(=O)cc1[C@@H](NC(C)=O)CC2`: the Potency result in assay [1], in assay [2], in assay [3] and in assay [4] was “inactive” each time.
Regarding `COc1ccc2c(c1)c(CC(=O)O)c(C)n2C(=O)c1ccc(Cl)cc1`, the Potency entry in assay [1], in assay [2], in assay [3] and in assay [4] was “inactive” throughout.
On to `O=[N+]([O-])c1ccc(CO)cc1`, for which the Potency result in assay [1], in assay [2], in assay [3] and in assay [4] was “inactive” throughout.
`C[N+](C)(C)CCOC(=O)CCC(=O)OCC[N+](C)(C)C`: the Potency entry in assay [1], in assay [2], in assay [3] and in assay [4] was “inactive” each time.
Regarding `CCC(C)(C)C1CCC(O)CC1` (centres undefined), the Potency result in assay [1], in assay [2], in assay [3] and in assay [4] was “inactive” each time.
Take `CC(=O)N(CC(O)CO)c1c(I)c(C(=O)NCC(O)CO)c(I)c(C(=O)NCC(O)CO)c1I` (centres undefined): the Potency result in assay [1], in assay [2], in assay [3] and in assay [4] was “inactive” throughout.
Take `CC(=O)CCC(C)C`: the Potency result in assay [1], in assay [2], in assay [3] and in assay [4] was “inactive” in each case.
Consider `O=Cc1ccccc1S(=O)(=O)O`, for which the Potency result in assay [1], in assay [2], in assay [3] and in assay [4] was “inactive” each time.
Turning to `C=C[Si](C)(C)Cl`, in assay [1], the activity, negative = inhibition is 1.82% [at 10.5 µM] (inactive). Further, the activity change, negative = inhibition was 0.136% [at 10.5 µM] (inactive) in assay [2], -9.61% [at 10.5 µM] (inactive) in assay [3] and -5.99% [at 10.5 µM] (inactive) in assay [4].
In the case of `C=CC(C)(C)C`, the Potency result in assay [1], in assay [2], in assay [3] and in assay [4] was “inactive” in each case.
On to `O=C(O)c1ccccc1C(=O)O`, for which the Potency entry in assay [1], in assay [2], in assay [3] and in assay [4] was “inactive” each time.
Take `CC(CCO)CCCC(C)(C)O` (centres undefined): the Potency entry in assay [1], in assay [2], in assay [3] and in assay [4] was “inactive” in each case.
As to `CC(C)c1ccc2c(C(C)C)cc(C(C)C)c(S(=O)(=O)O)c2c1`, the Potency result in assay [1], in assay [2], in assay [3] and in assay [4] was “inactive” each time.
With `CCCCCC1=CCCC1=O`, the Potency entry in assay [1], in assay [2] and in assay [4] was “inactive” in each case. Further, in assay [3], the Potency is 22.9 µM (active) and inactive.
Regarding `CC(C)(O)C(=O)c1ccccc1`, the Potency result in assay [1], in assay [2], in assay [3] and in assay [4] was “inactive” throughout.
For the compound `O=C(c1ccc2c(c1)C(=O)OC2=O)c1ccc2c(c1)C(=O)OC2=O`, the Potency entry in assay [1], in assay [2], in assay [3] and in assay [4] was “inactive” in each case.
